# SARS PLP yeast: SARS-CoV PLP inhibition in yeast | S. cerevisiae expressing SARS-CoV PLpro, growth rescue | Potency, µM (titrated, usually from 32.9 µM), for inactives: at the highest dose activity, positive = growth rescue, usual class: activators | 330,000 compounds, 0.19% hits; calls by dose curve; further: potency means the concentration at half of the fitted maximal effect; 0% is about no effect; nearly all actives have a fitted effect of over 55% in size
# Pf growth 96h: P. falciparum growth inhibition at 96 hours | 320,000 compounds, 6.9% hits | Potency, µM (series often up to 28.7 µM), for the others: at the highest dose activity change, negative = inhibition, most hits filed as inhibitors | P. falciparum luciferase reporter growth, 96 h; further: potency means the concentration at half of the fitted maximal effect; on the % scale 0 is the no-effect control and ±100 the full control effect
#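 Two parasite generations (96 h, 37 C, 5% CO2) of compound exposure in infected erythrocytes (0.05% parasitemia, 2% hematocrit). Luciferase-reporter P. falciparum; decreased luminescence indicates inhibited growth, aimed at apicoplast-acting delayed death.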
# HCMV inh: blocks human cytomegalovirus replication; 410,000 compounds, 4.5% hits; HFF cells, HCMV-luciferase reporter, 72 h; hits give low values; AID 1259415; activity change, negative = inhibition, % at 57.5 µM; in the data active means activity change below about -60%; inconclusive means no clear call, values can overlap the other calls; inactive means above about -39%; further: on the % scale 0 is the no-effect control and ±100 the full control effect
#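 Cell-based, HFFs, 1000 cells/well, 16 h 37C; cpds in DMSO + HCMV-luc, MOI 1 PFU/cell; 72 h 37C; OneGlo luminescence after 5 min RT; norm. to buffer vs Salinomycin 10uM.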
# Pf growth 48h: P. falciparum growth inhibition at 48 hours (one generation). P. falciparum luciferase growth in erythrocytes, 48 h. AID 504832. 310,000 compounds, 5.9% hits. Potency, µM (titrated, usually from 28.7 µM), inactives show at the highest dose activity change, negative = inhibition, actives largely listed as inhibitors; further: potency means the concentration at half of the fitted maximal effect; on the % scale 0 is the no-effect control and ±100 the full control effect
#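 Parasite viability was followed by luminescence of a genomically integrated firefly luciferase. Cultures held 0.1% parasitemia at 2% hematocrit (final), incubated under 5% CO2 at 37 C.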
# Sm TGR inh: blocks Schistosoma mansoni thioredoxin glutathione reductase | Q962Y6 | purified TGR, DTNB reduction, TNB absorbance 405 nm | Potency, µM (top dose mostly 114 µM), without a hit: top-dose activity change, negative = inhibition, usual class: inhibitors | 360,000 compounds, 3% hits | AID 485364; further: potency means the concentration at half of the fitted maximal effect; on the % scale 0 is the no-effect control and ±100 the full control effect; nearly all actives have a fitted effect of over 60% in size
#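 Kinetic colorimetric format: TGR-catalysed, NADPH-driven DTNB reduction monitored via TNB absorbance. Enzyme dispensed at 20 nM; compound exposure 15 min at room temperature before reaction start.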
# HCV inh: inhibitors of hepatitis C virus infection; Huh7.5.1 HCVcc-Cre infection, luciferase reporter, 44 h; Potency, µM (highest dose often 41.8 µM), for inactives: at the top dose activity change, negative = inhibition, most hits filed as inhibitors; AID 651820; 340,000 compounds, 3.4% hits; further: potency means the concentration at half of the fitted maximal effect; on the % scale 0 is the no-effect control and ±100 the full control effect
#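 Infectious HCV cell culture screen: compound-treated cells (1,000/well, pre-plated 4 h) are infected with HCVcc-Cre at roughly 0.5 moi and grown 44 h. Infection is quantified by luciferase signal after 15 min substrate incubation at room temperature.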
# * marks the source's active call; other numbers are inactive results; ? = inconclusive; . = no result shown. An excerpt weighted towards active compounds, which were near 15% of everything screened. Unless noted, the call rests on the fitted dose curve; in most records, active means well fitted curve in the direction sought with a large enough effect; inconclusive means small, poorly fitted or top-dose-only effect, or another doubt; inactive means no such curve, though single readings can be large; an effect the other way counts as inactive or inconclusive.
SMILES,SARS PLP yeast,Pf growth 96h,HCMV inh,Pf growth 48h,Sm TGR inh,HCV inh
O=C1COc2ccc(S(=O)(=O)N3CCN(c4ccccc4F)CC3)cc2N1,-1%,69%,-25,-17%,-1%,?
COc1ccc(COC(=O)CCc2c[nH]c3ccccc23)cc1F,.,.,?,.,.,3%
CC(=O)c1cc2c(cc1NC(=O)Cn1nc(-c3ccc(C)cc3)ccc1=O)OCO2,1%,-22%,-16,?,7%,11µM*
CCN(C(=O)CSc1nc2cc(C(=O)OC)ccc2c(=O)n1Cc1ccco1)c1cccc(C)c1,3%,-7%,-24,4.7µM*,0%,?
Cc1cc(=O)n(CC(=O)Nc2ccc(Cl)c(Cl)c2)c(-n2nc(C)cc2C)n1,.,.,0,.,1%,.
CC(C)(C)c1nn(-c2ccccc2)c2[nH]c(=O)c(CNc3ccc4c(c3)OCCO4)cc12,-27%,?,-62*,.,-25%,?
COc1ccc(C(C)=O)cc1CN1C(=O)NC2(CCCCCCC2)C1=O,-6%,8%,-19,32%,-3%,?
COc1cc(C2Nc3cccc4cccc(c34)N2)cc(OC)c1OC(C)=O,3%,1%,-15,-1%,8.9µM*,-7%
CC1CC(C)(C)CC2(C1)NC(=O)N(CC(=O)N1CCN(Cc3ccc(C#N)cc3)CC1)C2=O (centres undefined),4%,2%,-84*,-28%,-3%,1.4µM*
O=C(Cc1ccccc1)N/N=C/c1ccc2c(c1)OCO2,5%,51%,45,282%,27%,8%
CCCCC(=O)N/N=C/c1ccc(Sc2cccc3cccnc23)o1,3%,4.1µM*,73,0%,51%,?
CCN1CCCC1CNC(=O)c1cc(COc2ccc(C)c(C)c2)on1 (centres undefined),0%,13µM*,16,-25%,-26%,?
CC1=C(C(=O)Nc2ccccc2)C(c2ccc(O)cc2)n2nc(-c3ccc(Cl)cc3)nc2N1 (centres undefined),.,.,-6,.,1%,.
Nc1cc(=O)[nH]c(=O)n1CCc1ccccc1,11%,?,37,?,-2%,6%
CC(=O)N1c2ccc(S(=O)(=O)N3CCCC(C(=O)N4CCCC(C)C4)C3)cc2CC1C (centres undefined),3%,?,?,?,2%,?
COc1ccc(NC(=O)Cc2ccsc2)cc1S(=O)(=O)N1CCOCC1,0%,?,11,?,-6%,9%
COc1ccc(CNC(=S)Nc2ccc3nc(N4CCN(C)CC4)cc(C)c3c2)cc1,1%,?,-31,?,-15%,?
COc1ccc2nc(NN=Cc3cccc(C)n3)cc(C)c2c1,.,.,-21,.,.,.
CN1CCN(CCOCCOc2ccc(Br)cc2Cl)CC1,24%,143%,15,-28%,5%,?
Cc1ccccc1-c1nnc(SCC(=O)N2CCCc3ccccc32)o1,.,.,-7,.,8%,.
CC1CCN(c2ccc(C(=O)OCC(=O)NCCN3C(=O)CSC3=O)cc2[N+](=O)[O-])CC1,0%,34%,-78*,11%,-7%,-26%
CCc1nnc2c3ccccc3nc(Nc3ccccc3OC)n12,.,.,-11,.,6%,.
CCn1cc(CN2CCC(C(=O)Nc3ccc(Oc4ccccc4F)cc3)CC2)c(C)n1,-4%,?,-35,?,0%,2.8µM*
CC(C)NC(=O)NC1C2CC3CC(C2)CC1C3 (centres undefined),-18%,10µM*,0,?,89µM*,20%
Nc1cc(=O)nc(SCC(=O)NC2CCCCC2)n1-c1ccccc1,5%,-12%,23,4%,0%,0%
SMILES,SARS PLP yeast,Pf growth 96h,HCMV inh,Pf growth 48h,Sm TGR inh,HCV inh
Cc1ccc(OCc2ccc(C(=O)NN)o2)c([N+](=O)[O-])c1,-1%,?,30,-15%,8%,3%
c1ccc(CCCCc2ccccn2)cc1,.,.,?,.,.,6%
CC(=O)c1c(C)[nH]c(C(=O)OC(C)C(=O)NC2CCCCC2)c1C (centres undefined),.,.,-26,.,.,.
Cc1ccc(-c2csc(N3CCN(c4cc5c(cc4Cl)nc(-c4ccncc4)n5CCN4CCCCC4)CC3)n2)cc1,-16%,3.3µM*,-1,?,6%,-17%
CCN1CCN(C(=O)c2cc(COc3c(C)cccc3C)on2)CC1,-4%,?,-27,6%,-14%,13%
O=C(c1ccc2c(c1)OCO2)C1CCCN(Cc2cc(F)ccc2-n2cccn2)C1 (centres undefined),0%,8%,31,?,14%,8%
CCCOC1CCCN(Cc2nc(-c3cnccn3)no2)C1 (centres undefined),-1%,10µM*,-9,41%,3%,6%
Cc1ccc(CN(C)C(=O)c2ccccc2NC(=O)c2ccccc2)o1,-15%,?,17,?,40µM*,-3%
CCOc1ccc(Cl)cc1/C=N/NC(N)=O,0%,26%,32,30%,.,14µM*
CCNCC(=O)N1c2ccccc2CCc2ccc(NC(=O)OCC)cc21,1%,-28%,.,10µM*,18%,-16%
O=C(CSc1ncnc2sc3c(c12)CCCC3)NC1CCS(=O)(=O)C1 (centres undefined),7%,.,-11,.,.,-3%
Cc1cc(C)c(S(=O)(=O)Nc2ccc3c4c(cccc24)CC3)c(C)c1,-13%,?,-100*,?,9%,?
CSCCC(NS(=O)(=O)c1ccc2c(c1)OCCO2)C(=O)N(C)Cc1ccc(C)cc1 (centres undefined),3%,?,0,?,-23%,-26%
Cc1ccc(S(=O)(=O)Nc2ccccc2F)cc1C(=O)NNC(=O)c1ccccc1O,?,6%,-87*,-3%,-23%,?
Cc1ccccc1OCCCCn1c(CCNC(=O)C(C)(C)C)nc2ccccc21,.,.,-22,.,-1%,.
CC(C)(C)c1ccc(C(=O)Nc2cccc3c(=O)[nH][nH]c(=O)c23)cc1,12%,?,-69*,242%,-13%,?
CCC1CCCCN1CCCNC(=O)c1ccc2c(=O)n(Cc3ccc(OC)cc3)c(=O)[nH]c2c1 (centres undefined),0%,?,10,.,-4%,14µM*

# High-throughput results deposited in PubChem by National Center for Advancing Translational Sciences (NCATS).
